A selection: hits, their analogues and other compounds. The true share with any hit is near 3%.
Wnt act – Wnt/beta-catenin pathway activators, primary screen, cell-based, plate reader, single point; activation, % at 9.35 µM; AID 743398, 2014; 300,000 compounds, 1.2% hits; Wnt/beta-catenin reporter cell assay, activator; in the data active = activation above about 30%, passing the limit was not always enough; inconclusive = no clear call, values can overlap the other calls;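 also: 0% = neutral control wells and 100% = positive control wells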
C2C12 statin – suppressors of statin myotoxicity in C2C12 myotubes, primary screen, cell-based, single point, plate reader; C2C12 myotubes + simvastatin, ATP luminescence, 48 h; scaled: DMSO 0, geranylgeraniol control 100; rescue of ATP level, % at 7.49 µM; 330,000 compounds, 0.78% hits;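 active = mean ATP rescue above about 67%, or every replicate alone reaching that limit, limit read from the data, passing the limit was not always enough; inconclusive = no clear call, values can overlap the other calls; inactive = mean under the limit and some replicate under it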;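 also: myotubes were challenged with 10 µM simvastatin during compound exposure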
esBAF inh – Bmi1 luciferase reporter increase in mESCs, primary screen, esBAF inhibitor project, mouse ES cells, Bmi1 luciferase knock-in, single point | 24 h; 100% = twice the neutral-well signal | reporter increase, % at 12.5 µM | 350,000 compounds, 2% hits | AID 602393, 2012; in the data active = activation above about 40%; inconclusive = no clear call, values can overlap the other calls;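 also: 0% = median of the plate's neutral control wells and 100% = double that signal; a rise in the Bmi1 reporter signal indicates esBAF inhibition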
MITF act – activators of MITF-driven TRPM1 promoter reporter, primary screen, cell-based, SK-MEL-5, luciferase, single point; SK-MEL-5 TRPM1-promoter luciferase, 24 h; % of positive control, neutral wells = 0; activation, % at 12.5 µM; 300,000 compounds, 0.75% hits; AID 588334, 2011;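 active = mean activation of at least 80% with every replicate also reaching 80%; inconclusive = mean reaches 80% but some replicate falls short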;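 also: 0% = neutral control wells and 100% = parthenolide positive control wells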
* marks the source's active call; other numbers are inactive results.

For NC(=O)c1cc(-c2csc(-c3cccnc3)n2)ccc1O the results were Wnt act 10, C2C12 statin -21, esBAF inh 26 and MITF act 36.
`CC(=O)c1sc(NC(=O)c2ccccc2F)nc1-c1ccccc1` gave Wnt act 0 and MITF act 88*.
`CN(C)S(=O)(=O)c1cccc(-c2cn3cccnc3n2)c1` gave Wnt act -2 and MITF act -3.
For N=C1/C(=C/c2ccc(OCc3ccccc3F)cc2)C(=O)N=C2SC(CC(=O)N3CCOCC3)=NN12 the results were Wnt act 10, C2C12 statin -10, esBAF inh 16 and MITF act 38.
COc1cccc2cc(C(=O)OCC(=O)NC3CCCC(C)C3C)c(=O)oc12 (stereo unspecified) was read as Wnt act -4, C2C12 statin -1, esBAF inh 64* and MITF act 56.
COc1ccc(C)c2sc(=NC(=O)c3ccc(C(C)=O)cc3)n(C)c12 was read as Wnt act 22 and MITF act inconclusive.
For COc1ccc(C2=NNC(c3cccs3)=Nc3ccc(OC)cc32)cc1 the results were C2C12 statin 41, esBAF inh 64* and MITF act 0.
Screening C[C@@H]1CN([C@H](C)CO)C(=O)Cc2cc(NC(=O)CCCCCC(=O)Nc3ccccc3N)ccc2O[C@H]1CN(C)S(=O)(=O)c1cn(C)cn1 returned C2C12 statin 2 and esBAF inh 3.
For Cc1ccc(C)c(C(=O)CSc2nnnn2C(C)C)c1 the results were C2C12 statin 0, esBAF inh 51* and MITF act 45.
For CNC[C@H]1Oc2ncc(-c3ccccc3C)cc2C(=O)N([C@@H](C)CO)C[C@H]1C the results were C2C12 statin -3 and esBAF inh 3.
CCCC(=O)Nc1ccc2c(c1)OC[C@@H](C)N(C(=O)c1cnccn1)C[C@@H](C)[C@@H](OC)CN(C)C2=O was read as C2C12 statin -17 and esBAF inh 6.
C[C@H]1CCCCO[C@H](CN(C)C(=O)c2ccncc2)[C@@H](C)CN([C@@H](C)CO)C(=O)c2cc(NC(=O)c3ccccc3)ccc2O1 was read as esBAF inh 5.
`CCC(=O)N1C[C@@H](C)[C@H](OC)CN(C)C(=O)c2cc(NC(=O)NC(C)C)ccc2OC[C@H]1C` gave C2C12 statin 15 and esBAF inh 0.
For COc1ccc(-c2cc3ccccc3oc2=O)cc1NC(=O)c1ccc([N+](=O)[O-])o1 the results were C2C12 statin inconclusive, esBAF inh 42* and MITF act -55.
CC(=O)c1sc2nsc(SCCN3CCOCC3)c2c1N was read as Wnt act 2.
`CCSc1nc(C2CC2)cc(-c2ccco2)c1C#N` gave C2C12 statin 100*, esBAF inh -8 and MITF act 20.
CC(=O)Nc1ccc2c(c1)C(=O)N(C)[C@@H]1CC[C@@H](CC(=O)NCC3CC3)O[C@H]1CO2 was read as C2C12 statin 7 and esBAF inh 0.
Screening Cc1ccc2c(Cl)c(C(=O)Nc3ccc4c(c3)OCO4)sc2c1 returned MITF act 99*.
For Cc1ccc(/C=C/c2nnc(-c3cccs3)o2)cc1 the results were Wnt act -1, C2C12 statin 30, esBAF inh -40 and MITF act 65.
Screening Cc1ccccc1C(=O)c1cccn1CC(=O)NCc1cccc(Cl)c1 returned Wnt act 5, C2C12 statin 12, esBAF inh 64* and MITF act 39.
Screening CC1(C)NC(=O)N(CC(O)CN2C(=O)CCC2=O)C1=O (stereo unspecified) returned C2C12 statin 11 and esBAF inh -2.
For O=c1oc(-c2ccc(Br)cc2)nc2ccccc12 the results were Wnt act 8, C2C12 statin 5, esBAF inh 46* and MITF act 5.
For COc1ccc(S(=O)(=O)Nc2ccc3c(c2)C(=O)N([C@@H](C)CO)C[C@@H](C)[C@@H](CN(C)Cc2ccc4c(c2)OCO4)OCCCC[C@H](C)O3)cc1 the results were C2C12 statin 90* and esBAF inh 0.
O=C(COc1ccc(Br)cc1Br)NC1CCCC1 was read as Wnt act 8 and MITF act 40.
For COC(CN(C(=O)CCl)C(C(=O)NC1CCCCC1)c1ccccc1C)OC (stereo unspecified) the results were MITF act -27.
For CCCN1[C@H](C(=O)NCCOC)[C@@H](CO)[C@@H]2Cn3c(ccc(-c4ccc(C(=O)N(C)C)cc4)c3=O)[C@@H]21 the results were C2C12 statin -64 and esBAF inh -4.
`COc1cccc(NC(=O)COc2ccccc2)c1` gave Wnt act 12, C2C12 statin 13, esBAF inh 6 and MITF act 71.
CCCNC(=O)c1cc(Cl)c(NC(=O)C2=CSCCO2)cc1OC was read as Wnt act 20, C2C12 statin 0, esBAF inh 92* and MITF act 80.
CCOC(=O)N(C)c1ccc(C(O)(C(F)(F)F)C(F)(F)F)cc1 was read as C2C12 statin 71*, esBAF inh 28 and MITF act 14.
Screening O=CNc1ccc2c(c1)Cc1cc([N+](=O)[O-])ccc1-2 returned Wnt act -2, C2C12 statin 12, esBAF inh 16 and MITF act 8.
COc1ccccc1-c1nc(SCc2ccccn2)n[nH]1 was read as Wnt act 3, C2C12 statin -13, esBAF inh 60* and MITF act -3.
For O=C(C[C@H]1C=C[C@@H](NC(=O)CCN2CCCCC2)[C@@H](CO)O1)Nc1ccc(-c2ccccc2)cc1 the results were C2C12 statin -6 and esBAF inh 4.
For c1ccc(-c2ccc(OCCCn3cncn3)cc2)cc1 the results were Wnt act 35*, C2C12 statin 11, esBAF inh 51* and MITF act 43.
COc1ccccc1-c1nc(-c2ccncc2)no1 was read as Wnt act 61*, C2C12 statin -5 and esBAF inh 5.
Cc1noc(C)c1NC(=O)N(C)C[C@H]1Oc2ccc(NS(=O)(=O)c3ccc(Cl)cc3)cc2C(=O)N([C@@H](C)CO)C[C@H]1C was read as C2C12 statin -5 and esBAF inh 1.
`CN(C)C1=NC[C@H](Cc2ccccc2)N1CCC1CCCC1` gave Wnt act 6, C2C12 statin -55, esBAF inh 0 and MITF act 2.
`COc1ccc(OCC(O)CN2C(=O)NC(C)(C)C2=O)cc1` (stereo unspecified) gave Wnt act -2, C2C12 statin 121*, esBAF inh -2 and MITF act 0.
`Cc1ccc(NC(=O)C2OCCc3ccccc32)cc1C` (stereo unspecified) gave Wnt act 2, C2C12 statin -2, esBAF inh 58* and MITF act 68.
